Compounds with a hit are over-represented: about 2.4% of the library has one in this group of screens.
Tb PGK inh – blocks T. brucei phosphoglycerate kinase | P07378 | PGK/GAPDH coupled, Kinase-Glo luminescence, 60 min | Potency, µM (doses to about 57.5 µM), hits mostly inhibitors | 380,000 tested, 0.043% active; also: nearly all actives have a fitted effect of over 60% in size
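Recombinant glycosomal PGK reaction used 1,3-bisphosphoglycerate generated in-well by GAPDH (100nM final) in 100mM TEA pH 7.6, 5mM MgCl2, 0.01% Tween-20. After 60 minutes at room temperature, ATP was read by Kinase-Glo Plus luminescence end-point.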
Rango-impB inh – inhibitors of Rango-importin beta complex formation; AID 540263; 340,000 tested, 0.031% active; Q14974; Potency, µM (highest dose often 92.2 µM); Rango CFP/YFP FRET sensor + importin beta, 45 min; calls by dose curve; also: nearly all actives have a fitted effect of over 15% in size
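FRET biosensor Rango (snurportin 1 IBB between N-terminal EYFP and C-terminal Cerulean), 50 nM in PBS/1 mM DTT/0.02% Tween-20/0.1% BSA, preincubated 5 min RT with compound; 0.125 microM importin beta added, 45 min RT, CFP/YFP FRET ratio read.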
PKM2 act – activators of human pyruvate kinase M2; Potency, µM (highest dose often 57.5 µM), hits mostly activators; AID 1631; purified PKM2, Kinase-Glo ATP luminescence, activation; response scale: 0% is enzyme alone, no compound; P14618; 260,000 tested, 0.34% active; also: nearly all actives have a fitted effect of over 55% in size
Target sequence (P14618 whole entry, looked up): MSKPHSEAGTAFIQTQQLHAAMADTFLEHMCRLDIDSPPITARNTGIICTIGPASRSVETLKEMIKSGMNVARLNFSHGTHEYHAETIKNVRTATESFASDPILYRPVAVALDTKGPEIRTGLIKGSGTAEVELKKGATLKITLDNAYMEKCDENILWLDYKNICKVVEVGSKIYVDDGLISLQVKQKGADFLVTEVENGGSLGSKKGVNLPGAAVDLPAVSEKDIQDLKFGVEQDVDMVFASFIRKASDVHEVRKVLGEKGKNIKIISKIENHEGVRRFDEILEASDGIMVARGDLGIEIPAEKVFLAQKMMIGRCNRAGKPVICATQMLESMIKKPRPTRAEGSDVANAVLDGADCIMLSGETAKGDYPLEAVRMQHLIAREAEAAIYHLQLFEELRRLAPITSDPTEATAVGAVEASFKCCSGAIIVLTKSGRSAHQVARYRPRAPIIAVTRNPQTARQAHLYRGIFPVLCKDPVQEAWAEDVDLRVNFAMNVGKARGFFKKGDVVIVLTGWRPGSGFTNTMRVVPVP
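hPK-M2, >95% pure; 0.1 mM ADP / 0.5 mM PEP final; imidazole pH7.2 buffer w/ 7 mM MgCl2, 50 mM KCl; 1 h RT; Kinase-Glo lum. Intermediate enzyme activity for dual inhibitor/activator qHTS.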
Tb PFK inh-1 – blocks T. brucei phosphofructokinase. 330,000 tested, 0.17% active. T. brucei PFK, ADP-Glo luminescence. O15648. Potency, µM (doses to about 57.5 µM), actives largely listed as inhibitors; also: nearly all actives have a fitted effect of over 60% in size
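Compounds were pin-transferred as a titration series up to 57 uM into substrate buffer (0.5 mM F6P, 0.1 mM ATP, pH 8.0), then 1.25 nM PFK was added and reactions ran 45 min before ADP-Glo detection.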
ELG1 repair inh – ELG1-dependent DNA repair inhibition; HEK293T ELG1-luciferase reporter, luminescence, 16 h; DNA damage induced by 5-fluorouridine; Potency, µM (titrated, usually from 46.1 µM), actives largely listed as inhibitors; 330,000 tested, 2.3% active; also: nearly all actives have a fitted effect of over 55% in size
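Luminescence from the luciferase reporter, measured 30 min after ONE-Glo reagent at room temperature, was the read-out. Beforehand, 2,000 cells per well were exposed for 16 hr at 37 °C to 5-fluorouridine together with compound or vehicle.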
Rango dissoc inh – inhibitors of RanGTP-induced Rango-importin beta complex dissociation; 340,000 tested, 0.071% active; AID 540253; Potency, µM (top dose mostly 46.1 µM); Biochemical FRET Rango-importin beta, RanGTP-induced dissociation; O95149+P62826; calls by dose curve; also: nearly all actives have a fitted effect of over 45% in size
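Two FRET readings bracket the reaction: one 5 min after compound meets Rango–importin beta, another 45 min after RanGTP-RCC1 (0.6 uM Ran, 0.2 uM RCC1, 2 mM GTP) is added. Only the second defines inhibition.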
HeLa tox – reduces HeLa cell viability in PKM2 activator counter-screen | shares compounds with PKM2 act | HeLa viability, CellTiter-Glo ATP luminescence, 24 h | activity change, negative = cytotoxicity, % at 57.5 µM | 230 tested, under 10 active
Tb PFK KinaseGlo – orthogonal confirmation of T. brucei phosphofructokinase inhibitors; Potency, µM (series often up to 57.5 µM); shares compounds with Tb PFK inh-1; AID 504636; Tb PFK enzyme, ATP depletion, Kinase-Glo Plus luminescence; 1,100 tested, 47% active; calls by dose curve; also: nearly all actives have a fitted effect of over 60% in size
Tb PFK inh-2 – validation of T. brucei phosphofructokinase inhibitors; shares compounds with Tb PFK inh-1; purified T. brucei PFK, ADP-Glo luminescence, 45 min; Potency, µM (top dose mostly 57.5 µM), hits mostly inhibitors; 1,100 tested, 41% active; AID 504637; also: nearly all actives have a fitted effect of over 60% in size
Of the large screens only hits and unclear results are named; the others gave an inactive call (follow-up assays come after a bar, where shown). Unless noted, calls follow the shape of the dose curve; as a rule, active = well fitted curve in the direction sought with a large enough effect; inconclusive = small, poorly fitted or top-dose-only effect, or another doubt; inactive = no such curve, though single readings can be large; an effect the other way counts as inactive or inconclusive.

CN(CC(=O)N1CCc2ccccc21)S(=O)(=O)c1cccs1	ELG1 repair inh inconclusive
O=C(Cn1ccc2ccccc2c1=O)NCCC(=O)N1CCN(c2cccc(Cl)c2)CC1	Rango-impB inh inconclusive, Tb PFK inh-1 24µM, ELG1 repair inh inconclusive | Tb PFK KinaseGlo inconclusive | Tb PFK inh-2 inconclusive
CNc1cccccc1=S	Tb PFK inh-1 12µM | Tb PFK KinaseGlo inconclusive | Tb PFK inh-2 inconclusive
CCN(CC)C(=O)c1ccc(NC(=O)Cn2nc(C)c3ccccc3c2=O)cc1	none
COc1ccc(-n2c(C)nc3cc(C(=O)N4CCC5(CC4)OCCO5)ccc32)cc1	none
Nc1nc2ccccc2n1Cc1ccc(Cl)c(Cl)c1	Tb PFK inh-1 inconclusive | Tb PFK KinaseGlo 13µM | Tb PFK inh-2 inconclusive
O=C(NCc1ccc(Cl)c(Cl)c1)c1ccc2c(c1)OCO2	Tb PFK inh-1 24µM | Tb PFK KinaseGlo 7.6µM | Tb PFK inh-2 8.5µM
CCC(C)OC(=O)c1c(N)n(Cc2cccs2)c2nc3ccccc3nc12 (stereo not drawn)	Rango-impB inh inconclusive, ELG1 repair inh inconclusive
COc1ccc(OC)c(C(Nc2ccccc2)P(=O)(OC(C)C)OC(C)C)c1 (stereo not drawn)	ELG1 repair inh inconclusive
Cc1cc(C)c2c(=O)n(CC(=O)Nc3cccc(F)c3)sc2n1	Tb PFK inh-1 7.6µM, ELG1 repair inh inconclusive | Tb PFK KinaseGlo inconclusive | Tb PFK inh-2 4.8µM
Cc1cc(C)c2c(=O)n(CC(=O)Nc3ccc(Cl)cc3)sc2n1	Rango-impB inh inconclusive, Tb PFK inh-1 8.5µM | Tb PFK KinaseGlo inconclusive | Tb PFK inh-2 3.8µM
COC(=O)C1=C(c2ccc(F)cc2OCc2ccccc2)C[C@@H]2CC[C@H]1N2C(=O)NCc1ccc(C(F)(F)F)cc1	ELG1 repair inh inconclusive (no result: PKM2 act)
O=C(NCc1cccc(Cl)c1)c1ccc2c(c1)OCCO2	Tb PFK inh-1 24µM | Tb PFK KinaseGlo 13µM | Tb PFK inh-2 19µM
Cc1cc(C)c2c(=O)n(CC(=O)NCCCN3CCOCC3)sc2n1	Tb PFK inh-1 8.5µM | Tb PFK KinaseGlo inconclusive | Tb PFK inh-2 11µM
N=C1SCC(=O)N1c1ncc(Cc2cccc(Cl)c2)s1	Tb PFK inh-1 inconclusive, ELG1 repair inh inconclusive | Tb PFK KinaseGlo 24µM | Tb PFK inh-2 inconclusive
COC(=O)NCc1ccc(Cl)c(Cl)c1	Tb PFK inh-1 21µM | Tb PFK KinaseGlo 11µM | Tb PFK inh-2 30µM
C[C@H](CO)N1C[C@H](C)[C@@H](CN(C)C(=O)Nc2ccccc2)Oc2c(NS(=O)(=O)c3ccc(F)cc3)cccc2C1=O	ELG1 repair inh inconclusive (no result: PKM2 act)
CCOc1ccc(NC(=O)Cn2sc3nc(C)cc(C)c3c2=O)cc1	Rango-impB inh inconclusive, Tb PFK inh-1 inconclusive | Tb PFK KinaseGlo inconclusive | Tb PFK inh-2 8.5µM
O=C1CCc2cc(S(=O)(=O)NCCC(=O)N3CCN(c4cccc(Cl)c4)CC3)ccc2N1	Tb PFK inh-1 27µM, ELG1 repair inh inconclusive | Tb PFK KinaseGlo 17µM | Tb PFK inh-2 inconclusive
Cc1ccc(N2C(=O)NC(=O)/C(=C/c3cnn(-c4ccc(C)cc4)c3)C2=O)cc1	none
OCC(CBr)(CBr)CBr	ELG1 repair inh inconclusive (no result: PKM2 act)
CC/C(=N\Nc1cccc2ccccc12)c1c(O)[nH]c(=O)[nH]c1=O	Rango-impB inh inconclusive, ELG1 repair inh inconclusive
O=C(NCc1ccc(F)cc1)C(=O)NCC1CCCN1S(=O)(=O)c1ccccc1 (stereo not drawn)	Tb PFK inh-1 inconclusive, ELG1 repair inh inconclusive (no result: PKM2 act) | Tb PFK KinaseGlo 24µM | Tb PFK inh-2 inconclusive
CCn1c(C)nc2cc(C(=O)N/N=C/c3ccc(O)c(O)c3O)ccc21	Rango-impB inh inconclusive, PKM2 act 3.2µM, Tb PFK inh-1 inconclusive, ELG1 repair inh inconclusive | HeLa tox inactive | Tb PFK KinaseGlo inconclusive | Tb PFK inh-2 inconclusive
CC(C)(C)c1ccc(C(=O)NC(=S)Nn2cnnc2)cc1	ELG1 repair inh inconclusive
Cn1c(Oc2ccccc2NCc2cc(Br)ccc2O)cc(=O)n(C)c1=O	Tb PFK inh-1 inconclusive, ELG1 repair inh inconclusive | Tb PFK KinaseGlo 19µM | Tb PFK inh-2 13µM
O=C(NCCS(=O)(=O)N1CCN(c2cccc(Cl)c2)CC1)c1ccc2c(c1)OCO2	Tb PFK inh-1 inconclusive (no result: PKM2 act) | Tb PFK KinaseGlo 21µM | Tb PFK inh-2 inconclusive
Cc1cc(C)c(NC(=O)C2CC3CCC2C3)c(C)c1 (stereo not drawn)	ELG1 repair inh inconclusive
Cc1cccc(N2CCN(C(=O)Cn3sc4nc(C)cc(C)c4c3=O)CC2C)c1 (stereo not drawn)	PKM2 act inconclusive, Tb PFK inh-1 15µM | Tb PFK KinaseGlo inactive | Tb PFK inh-2 inactive
CC(C)Oc1cccc(C(=O)C2CCCN(Cc3ccon3)C2)c1 (stereo not drawn)	none
O=C(CN1CCCCC1)c1ccc2c(c1)OCO2	ELG1 repair inh inconclusive
O=C(O)COc1ccccc1C=NNc1ccc([N+](=O)[O-])cc1S(=O)(=O)Nc1ccc(Cl)cc1	Rango-impB inh inconclusive, Tb PFK inh-1 19µM, Rango dissoc inh inconclusive (no result: PKM2 act) | Tb PFK KinaseGlo 30µM | Tb PFK inh-2 inconclusive

Screening data: PubChem, National Center for Advancing Translational Sciences (NCATS)
